MEKK3 PB1 HTS: modulators of MEKK3-MEK5 PB1 binding, primary screen, biochemical, wildtype MEKK3, multiplex bead flow cytometry, Alexa488-MEK5 | Mitogen-activated protein kinase kinase kinase 3 (Homo sapiens), Q99759 | bead-based flow cytometry, Alexa488-MEK5 binding to MEKK3; actives lie on both sides; 0 = blocked by unlabeled MEK5, 100 = vehicle | binding response (% of control), % at 10 µM | 1.4% of 290,000 active | AID 1529, 2009;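 active = binding response more than 3 SD above or below the average of its plate-row segment, actives on both sides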;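 also: Alexa488 bead fluorescence after subtracting the streptavidin-only scavenger bead signal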
MEKK2wt PB1 HTS: modulators of MEK5 binding to wildtype MEKK2, primary screen, biochemical, multiplex bead flow cytometry, Alexa488-MEK5; Mitogen-activated protein kinase kinase kinase 2 (Homo sapiens), Q9Y2U5; Alexa488-MEK5 binding to MEKK2 WT; actives lie on both sides; binding response (% of control), % at 10 µM; 1.1% of 290,000 active; in the data active = binding response below about 67% or above about 130%
CHT PAM: CHT positive allosteric modulators, primary screen, cell-based, membrane potential dye, choline EC20; High affinity choline transporter 1 (Homo sapiens), Q9GZV3; CHT-expressing cells; stronger effect = higher value; LV-AA mutant CHT in HEK293 cells; B-score at 10 µM; 0.49% of 310,000 active; AID 488977, 2010;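 active = initial fluorescence not abnormally high and integrated response B-score, plate-corrected, over 3 SD above library mean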
Target sequence (Q9GZV3 whole entry, looked up): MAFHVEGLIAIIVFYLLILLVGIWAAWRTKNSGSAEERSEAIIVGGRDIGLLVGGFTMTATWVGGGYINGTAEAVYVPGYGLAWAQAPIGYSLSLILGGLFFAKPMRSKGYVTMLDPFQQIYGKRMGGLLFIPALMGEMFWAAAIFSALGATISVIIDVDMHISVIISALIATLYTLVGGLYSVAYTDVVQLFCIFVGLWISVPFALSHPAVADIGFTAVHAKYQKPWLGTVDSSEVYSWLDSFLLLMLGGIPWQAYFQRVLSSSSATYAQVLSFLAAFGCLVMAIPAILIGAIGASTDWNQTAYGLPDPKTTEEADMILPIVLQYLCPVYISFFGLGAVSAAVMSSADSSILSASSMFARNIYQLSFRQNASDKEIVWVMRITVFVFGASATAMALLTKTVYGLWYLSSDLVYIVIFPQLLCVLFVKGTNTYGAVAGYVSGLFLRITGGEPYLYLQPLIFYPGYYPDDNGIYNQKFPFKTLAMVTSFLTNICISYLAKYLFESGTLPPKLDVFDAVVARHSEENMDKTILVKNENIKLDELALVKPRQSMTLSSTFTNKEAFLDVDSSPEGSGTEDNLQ
Mot1-301 SUMO: yeast Mot1-301 growth rescue at high temperature, primary screen, SUMOylation pathway inhibitor project, S. cerevisiae, ATP luminescence, 38.5C | S. cerevisiae Mot1-301 growth rescue; percent above DMSO median, 100 means doubled | growth rescue, % at 18.8 µM | 1% of 320,000 active;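 active = every valid replicate shows activation above 250% relative to neutral control wells; inactive = the rest, any valid replicate at or below 250%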
CHT block: inhibitors of human choline transporter CHT; High affinity choline transporter 1 (Homo sapiens), Q9GZV3; B-score at 10 µM; CHT-expressing cells, membrane potential dye, choline response; stronger effect = lower value; 0.86% of 310,000 active;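 active = B-score over 3 SD under the library average, and starting fluorescence ratio not unusually high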;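 also: choline stimulus applied at its EC90 after an EC20 pre-addition; B-score computed on integrated fluorescence ratio after choline addition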
MEKK2 mut-MEK5: MEK5 binding signal on mutant MEKK2 PB1, primary screen, biochemical, multiplex bead flow cytometry, Alexa488-MEK5; percent response, % at 10 µM; 0.35% of 290,000 active; Alexa488-MEK5 binding to MEKK2 mutant; in the data active = percent response above about 24%, passing the limit was not always enough
CHT inh conf: CHT inhibitors, confirmation, cell-based, membrane potential dye, duplicate | shares compounds with CHT block | CHT-expressing cells, choline membrane potential dye; LV-to-AA substituted CHT, HEK293 cells | CHT activity remaining % of control (stronger effect = lower value), % at 10 µM | 70% of 2,400 active;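 active = choline transporter activity left, mean of duplicates at 10 µM, below buffer-only control mean minus 3 SD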;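 also: depolarization triggered by choline at its EC90 following an EC20 pre-addition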
HEK293 MPD ctr: membrane potential effects in parental HEK293, counter-screen for CHT inhibitor project, cell-based, membrane potential dye. shares compounds with CHT block. 4% of 2,400 active. membrane potential ratio readout (active if shifted either direction beyond buffer ±3SD; no single direction) at 10 µM. choline response; active = decrease or increase beyond buffer ±3SD. AID 493222, 2011;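 also: parental cells lack the transporter so any hit is non-specific; ratio is peak minus trough fluorescence over baseline after EC90 choline challenge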
CHT activ conf: CHT activators, confirmation, cell-based, membrane potential dye, duplicate. shares compounds with CHT PAM. CHT-expressing cells, membrane potential dye fluorescence (FDSS); % of choline EC20–EC90 response window; HEK293 expressing CHT LV-AA mutant; choline added at its EC20. activation, % at 10 µM. 91% of 2,500 active;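 active = primary screen active, with duplicate mean activation above negative control mean plus 3 SD, cut at about 11% in these data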
HEK293 MP dye: membrane potential response in parental HEK293 cells, counter-screen for CHT activator project, cell-based, membrane potential dye. ratio readout change at 10 µM, hits read low. AID 623908, 2012. shares compounds with CHT PAM. membrane potential dye fluorescence (FDSS); measured after EC20 choline addition. 62% of 2,500 active;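 active = duplicate-averaged ratio beyond 3 SD from buffer wells, up or down, though filed actives are nearly all decreases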
Numbers stand for hits; - = inactive; . = not tested or not shown. Rows were chosen to be rich in hits. Some 4.1% of all compounds tested hit in one or more screens of this group.

SMILES	MEKK3 PB1 HTS	MEKK2wt PB1 HTS	CHT PAM	Mot1-301 SUMO	CHT block	MEKK2 mut-MEK5	CHT inh conf	HEK293 MPD ctr	others
Cc1ccccc1NS(=O)(=O)c1ccc(N2CCCC2=O)cc1	-	-	-	-	-5	-	-	-
COC(=O)NC(Nc1sc2c(c1C(N)=O)CCCC2)(C(=O)OC)C(F)(F)F (configuration not stated)	-	-	-	-	-	-	.	.
Cc1ccc[n+](CC(=O)c2ccc(Br)cc2)c1	-	-	-	-	-10	-	4.2%	-
Cc1cc(NC(=O)c2ccc3c(c2)C(=O)N(C)C3=O)no1	-	-	-	-	-	-	.	.	CHT activ conf=44.4;HEK293 MP dye=-41.9
COc1ccc(N2CCN(c3oc(COc4ccc(Cl)cc4)nc3C#N)CC2)cc1	-	-	8	-	-	-	.	.	CHT activ conf=36;HEK293 MP dye=-
CC(=O)N1c2ccc(S(=O)(=O)NCCC(=O)NC3CCCC(C)C3C)cc2CC1C (configuration not stated)	-	-	-	-	-6.8	-	38%	-
CC(NC(=O)c1ccc(OC2CCN(Cc3ccccn3)CC2)cc1)c1ccccc1 (configuration not stated)	-	-	-	-	-10	-	-1.0%	-
Cc1cc(C)n2nc(C(=O)N/N=C/c3ccccc3Cl)nc2n1	-	-	-	-	-	-	.	.
CCOc1cc2[nH]c(=S)n(C3CCN(Cc4ccccc4)CC3)c(=O)c2cc1OCC	-	-	-	-	-5.8	-	-	-
COc1ccc(C2=CSC3=NCCN23)cc1F	-	-	7.2	-	-	-	.	.	CHT activ conf=47;HEK293 MP dye=-55
Cn1c(SCC(=O)NC(=O)Nc2ccccc2)nnc1-c1ccncc1	-	-	-	-	-	-	.	.
O=C(NCCc1ccccc1)c1cc(=O)c2ccccc2o1	-	-	-	-	-	-	.	.
CN(C)C(=O)C(=O)c1cccn1-c1cccc(Cl)c1C#N	-	-	-	-	-	-	.	.
Cc1[nH]nc2c1-c1nc3ccccc3nc1C(C)(C)C2	-	-	-	-	-5	-	-	-
O=C(Nc1cccc(S(=O)(=O)N2CCOCC2)c1)c1cnccn1	-	-	-	-	-	-	.	.
COc1ccc(S(=O)(=O)N2CCC(C(=O)NCCC(=O)NC3CC3)CC2)cc1	-	-	-	-	-	-	.	.
Brc1ccc(CNCCCSc2ncccn2)cc1	-	-	-	-	-	-	.	.
Cc1ccc(C(=O)Nc2cc(C)c(OCC(=O)N3CCOCC3)c(C)c2)cc1	-	-	-	-	-	-	.	.
Cc1cccc2c(=O)cc(C)n(CC(N)=O)c12	-	-	11	-	-	-	.	.	CHT activ conf=68;HEK293 MP dye=-78

Screening data deposited in PubChem BioAssay by several laboratories.
